The source of these data is ChEMBL document CHEMBL1961873, “Compounds: GSK PKIS; Assays: Nanosyn kinase panel” (2012).

Assay [1] has as its target Rho-associated protein kinase 1 (Homo sapiens) (UniProt Q13464). To be noted: at 1 µM.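 Also: reported values are mean percent inhibition of ROCK1.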
Assay [2] deals with Rho-associated protein kinase 2 (Homo sapiens) (UniProt O75116). The following applies: at 0.1 µM.
Assay [3] has the same target. The following applies: at 1 µM.
Assay [4] addresses Ribosomal protein S6 kinase alpha-1 (Homo sapiens) (UniProt Q15418). The following applies: at 0.1 µM.
Assay [5] shares this target. To be noted: at 1 µM.
Assay [6] deals with Ribosomal protein S6 kinase alpha-3 (Homo sapiens) (UniProt P51812). To be noted: at 0.1 µM.
Sequence of Ribosomal protein S6 kinase alpha-3 (Homo sapiens) (P51812 whole entry): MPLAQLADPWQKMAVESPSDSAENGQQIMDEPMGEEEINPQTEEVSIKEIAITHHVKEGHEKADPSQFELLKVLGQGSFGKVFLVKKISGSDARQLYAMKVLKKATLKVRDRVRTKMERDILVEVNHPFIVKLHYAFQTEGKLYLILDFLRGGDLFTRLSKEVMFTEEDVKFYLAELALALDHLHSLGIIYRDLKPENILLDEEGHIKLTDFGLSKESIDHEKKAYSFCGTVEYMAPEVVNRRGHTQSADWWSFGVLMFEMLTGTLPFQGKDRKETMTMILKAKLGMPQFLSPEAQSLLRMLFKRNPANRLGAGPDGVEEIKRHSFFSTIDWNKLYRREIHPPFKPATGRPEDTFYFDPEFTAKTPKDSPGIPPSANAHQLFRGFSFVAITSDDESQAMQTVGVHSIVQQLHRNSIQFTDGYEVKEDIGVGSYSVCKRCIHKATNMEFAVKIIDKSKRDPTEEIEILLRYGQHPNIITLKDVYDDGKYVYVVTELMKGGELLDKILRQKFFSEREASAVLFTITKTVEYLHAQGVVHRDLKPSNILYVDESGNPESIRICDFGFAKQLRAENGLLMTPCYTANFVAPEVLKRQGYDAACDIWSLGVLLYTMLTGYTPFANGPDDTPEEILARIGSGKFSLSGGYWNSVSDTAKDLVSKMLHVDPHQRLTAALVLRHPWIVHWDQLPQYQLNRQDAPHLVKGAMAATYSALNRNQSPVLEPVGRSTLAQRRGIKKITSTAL
For assay [7] the target is unchanged. To be noted: at 1 µM.
Assay [8] concerns the target Ribosomal protein S6 kinase alpha-2 (Homo sapiens) (UniProt Q15349). The following applies: at 0.1 µM.
Assay [9] has the same target. The following applies: at 1 µM.
Assay [10] addresses Ribosomal protein S6 kinase alpha-6 (Homo sapiens) (UniProt Q9UK32). The following applies: at 0.1 µM.

Sequence of Rho-associated protein kinase 1 (Homo sapiens) (Q13464 2-1354 limits assumed): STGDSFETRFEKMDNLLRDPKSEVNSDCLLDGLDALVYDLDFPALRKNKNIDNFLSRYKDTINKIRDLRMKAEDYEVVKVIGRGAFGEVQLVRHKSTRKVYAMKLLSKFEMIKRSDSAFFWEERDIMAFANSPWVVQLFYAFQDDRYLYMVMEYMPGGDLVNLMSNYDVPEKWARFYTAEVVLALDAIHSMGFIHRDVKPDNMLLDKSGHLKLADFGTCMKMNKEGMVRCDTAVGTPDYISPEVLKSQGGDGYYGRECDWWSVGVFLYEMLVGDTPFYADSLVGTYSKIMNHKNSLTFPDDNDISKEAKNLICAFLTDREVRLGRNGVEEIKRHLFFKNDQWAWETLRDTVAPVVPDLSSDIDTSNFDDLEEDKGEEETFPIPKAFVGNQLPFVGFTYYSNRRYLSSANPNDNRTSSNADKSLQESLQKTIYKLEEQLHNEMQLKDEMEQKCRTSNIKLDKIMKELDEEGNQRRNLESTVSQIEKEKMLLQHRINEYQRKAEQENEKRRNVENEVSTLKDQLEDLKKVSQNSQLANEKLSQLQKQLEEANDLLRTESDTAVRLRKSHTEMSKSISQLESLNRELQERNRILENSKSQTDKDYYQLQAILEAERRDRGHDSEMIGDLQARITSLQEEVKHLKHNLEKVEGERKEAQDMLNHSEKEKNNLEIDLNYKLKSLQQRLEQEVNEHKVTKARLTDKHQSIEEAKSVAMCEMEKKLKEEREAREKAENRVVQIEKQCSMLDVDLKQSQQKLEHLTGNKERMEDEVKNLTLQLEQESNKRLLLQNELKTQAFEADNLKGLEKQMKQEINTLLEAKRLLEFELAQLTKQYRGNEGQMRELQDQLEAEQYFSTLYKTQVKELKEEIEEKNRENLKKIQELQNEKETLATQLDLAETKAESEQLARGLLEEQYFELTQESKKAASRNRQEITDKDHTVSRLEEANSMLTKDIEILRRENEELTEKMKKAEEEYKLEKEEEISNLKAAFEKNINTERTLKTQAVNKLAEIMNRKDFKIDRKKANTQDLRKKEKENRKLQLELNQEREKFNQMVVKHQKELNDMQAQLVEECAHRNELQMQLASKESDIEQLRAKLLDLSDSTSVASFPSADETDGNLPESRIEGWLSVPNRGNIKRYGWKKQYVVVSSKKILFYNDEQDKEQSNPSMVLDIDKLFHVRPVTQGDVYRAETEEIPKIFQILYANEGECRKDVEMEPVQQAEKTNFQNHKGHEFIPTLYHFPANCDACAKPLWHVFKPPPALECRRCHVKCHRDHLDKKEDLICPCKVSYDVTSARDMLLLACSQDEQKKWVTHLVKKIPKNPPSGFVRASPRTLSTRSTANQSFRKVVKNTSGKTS
Sequence of Rho-associated protein kinase 2 (Homo sapiens) (O75116 whole entry, looked up): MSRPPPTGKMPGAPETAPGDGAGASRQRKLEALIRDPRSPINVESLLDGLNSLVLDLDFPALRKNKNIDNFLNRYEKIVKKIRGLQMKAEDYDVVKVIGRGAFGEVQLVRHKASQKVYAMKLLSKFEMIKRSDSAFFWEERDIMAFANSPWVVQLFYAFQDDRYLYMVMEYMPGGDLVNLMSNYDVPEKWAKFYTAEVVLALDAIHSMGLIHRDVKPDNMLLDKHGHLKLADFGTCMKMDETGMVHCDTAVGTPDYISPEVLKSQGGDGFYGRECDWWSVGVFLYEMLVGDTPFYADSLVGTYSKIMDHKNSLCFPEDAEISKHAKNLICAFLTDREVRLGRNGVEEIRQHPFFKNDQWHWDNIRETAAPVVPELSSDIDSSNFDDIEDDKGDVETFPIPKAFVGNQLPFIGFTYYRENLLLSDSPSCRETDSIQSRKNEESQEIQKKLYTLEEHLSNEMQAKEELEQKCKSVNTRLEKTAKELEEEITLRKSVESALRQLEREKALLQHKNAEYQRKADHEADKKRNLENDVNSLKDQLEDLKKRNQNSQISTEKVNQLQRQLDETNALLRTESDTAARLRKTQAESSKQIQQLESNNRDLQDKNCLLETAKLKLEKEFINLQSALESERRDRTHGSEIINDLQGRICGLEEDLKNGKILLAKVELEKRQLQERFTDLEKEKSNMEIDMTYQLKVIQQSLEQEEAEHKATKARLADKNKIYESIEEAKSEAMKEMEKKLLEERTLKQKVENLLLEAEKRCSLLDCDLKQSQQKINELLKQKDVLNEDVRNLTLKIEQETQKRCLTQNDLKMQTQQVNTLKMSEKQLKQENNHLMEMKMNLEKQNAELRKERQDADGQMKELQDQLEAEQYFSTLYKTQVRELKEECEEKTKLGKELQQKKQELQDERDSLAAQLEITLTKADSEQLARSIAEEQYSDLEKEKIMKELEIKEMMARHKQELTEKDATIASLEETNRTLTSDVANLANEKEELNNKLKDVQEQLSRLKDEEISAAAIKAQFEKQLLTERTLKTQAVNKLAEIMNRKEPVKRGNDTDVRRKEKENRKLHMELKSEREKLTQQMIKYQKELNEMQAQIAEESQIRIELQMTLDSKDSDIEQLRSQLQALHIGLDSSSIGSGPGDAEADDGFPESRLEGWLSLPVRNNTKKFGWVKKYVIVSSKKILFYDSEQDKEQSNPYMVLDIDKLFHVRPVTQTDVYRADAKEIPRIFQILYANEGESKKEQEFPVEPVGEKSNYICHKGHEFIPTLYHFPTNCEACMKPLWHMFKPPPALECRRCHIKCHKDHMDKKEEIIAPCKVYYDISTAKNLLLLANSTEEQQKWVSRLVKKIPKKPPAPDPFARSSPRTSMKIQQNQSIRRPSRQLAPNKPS
Sequence of Ribosomal protein S6 kinase alpha-2 (Homo sapiens) (Q15349 whole entry): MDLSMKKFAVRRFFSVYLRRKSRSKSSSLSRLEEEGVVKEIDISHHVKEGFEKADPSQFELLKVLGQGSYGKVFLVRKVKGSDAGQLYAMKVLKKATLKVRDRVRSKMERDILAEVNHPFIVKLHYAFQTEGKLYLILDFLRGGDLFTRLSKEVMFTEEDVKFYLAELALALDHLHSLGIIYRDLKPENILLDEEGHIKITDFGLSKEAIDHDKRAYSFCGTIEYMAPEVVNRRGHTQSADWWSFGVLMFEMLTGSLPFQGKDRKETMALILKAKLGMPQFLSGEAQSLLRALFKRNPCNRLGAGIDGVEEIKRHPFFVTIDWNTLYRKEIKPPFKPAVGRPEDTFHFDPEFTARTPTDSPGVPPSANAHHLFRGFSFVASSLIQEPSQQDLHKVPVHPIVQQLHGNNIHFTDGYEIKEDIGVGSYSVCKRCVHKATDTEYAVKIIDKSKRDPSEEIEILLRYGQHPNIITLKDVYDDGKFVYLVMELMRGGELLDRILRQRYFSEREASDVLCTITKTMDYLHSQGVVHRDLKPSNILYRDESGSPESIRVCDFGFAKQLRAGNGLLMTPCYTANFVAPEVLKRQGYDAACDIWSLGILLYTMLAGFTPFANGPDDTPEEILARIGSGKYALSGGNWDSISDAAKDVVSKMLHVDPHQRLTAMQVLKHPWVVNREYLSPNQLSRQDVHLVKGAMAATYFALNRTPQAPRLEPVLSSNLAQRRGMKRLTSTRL
Sequence of Ribosomal protein S6 kinase alpha-1 (Homo sapiens) (Q15418 whole entry): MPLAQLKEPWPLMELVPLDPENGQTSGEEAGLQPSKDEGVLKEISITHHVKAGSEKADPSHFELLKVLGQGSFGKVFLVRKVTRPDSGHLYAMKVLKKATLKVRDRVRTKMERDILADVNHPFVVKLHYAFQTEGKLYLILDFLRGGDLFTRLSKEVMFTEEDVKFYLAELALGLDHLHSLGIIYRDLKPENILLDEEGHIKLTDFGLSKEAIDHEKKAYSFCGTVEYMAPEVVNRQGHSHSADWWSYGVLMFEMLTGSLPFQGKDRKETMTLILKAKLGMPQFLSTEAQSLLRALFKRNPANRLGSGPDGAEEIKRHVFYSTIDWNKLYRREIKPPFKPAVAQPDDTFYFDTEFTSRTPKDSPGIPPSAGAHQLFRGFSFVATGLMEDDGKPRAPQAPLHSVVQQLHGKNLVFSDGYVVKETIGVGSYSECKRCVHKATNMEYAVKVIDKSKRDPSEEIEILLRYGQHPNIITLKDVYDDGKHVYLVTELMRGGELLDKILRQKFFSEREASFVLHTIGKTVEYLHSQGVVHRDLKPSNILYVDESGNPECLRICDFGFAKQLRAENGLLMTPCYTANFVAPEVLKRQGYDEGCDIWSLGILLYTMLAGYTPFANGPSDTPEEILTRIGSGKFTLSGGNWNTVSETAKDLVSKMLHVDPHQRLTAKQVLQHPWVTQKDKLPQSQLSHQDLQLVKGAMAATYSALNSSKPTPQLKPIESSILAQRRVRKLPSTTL

On to `CS(=O)(=O)Nc1ccc(-c2ccc3c(NC(=O)C4CC4)n[nH]c3c2)cc1`, for which the inhibition (usually the change of the read-out against control, counted positive when it falls) in [1] was 1.98%; in [2] it was 0.25%; in assay [3] it was -0.32%; in assay [4] it was 1.25%; in assay [5] it was 1.36%; in assay [6], 0.62%. Also, the inhibition in assay [7] amounted to 0.96%; in [8], 0.73%; in assay [9] it was 3.79%; in assay [10] it was 1.37%.
On to `O=C1Nc2ccccc2/C1=C1\CCc2cc(O)ccc21`, for which the inhibition amounted to 2.49% in assay [1]; 2.95% in assay [2]; 3.95% in assay [3]; 5.76% in [4]; 28.4% in assay [5]; 4.82% in assay [6]. In addition, the inhibition in assay [7] was 27%; in [8], 9.8%; in [9] it was 42.1%; in [10] it was 7.24%.
In the case of `COc1ccc(Nc2ncc(-c3ccccc3)o2)cc1OC`, the inhibition is 2.03% in assay [1]; -0.31% in assay [2]; 2.22% in assay [3]; 0.28% in assay [4]; 2.18% in assay [5]; 0.01% in assay [6]. In addition, the inhibition was found to be 2.14% in assay [7], 1.32% in [8], 4.35% in assay [9] and 0.4% in assay [10].
As to `COc1cc(Nc2ncc(-c3ccccc3)o2)cc(OC)c1`, the inhibition in assay [1] is 2.6%; in [2], 3.77%; in assay [3] it was -3.98%; in assay [4] it was 1.54%; in assay [5] it was 1.99%; in assay [6] it was 1.01%. Moreover, the inhibition in assay [7] is 2.61%; in [8], 1.71%; in assay [9] it was 3.57%; in assay [10] it was 0.85%.
In the case of `Cc1cc(O)cc(C)c1/C=C/c1cncc(C(=O)OC(C)(C)C)c1`, the inhibition came to 2.78% in assay [1]; 4.67% in assay [2]; 3.55% in [3]; 0.74% in assay [4]; 1.77% in assay [5]; 1.52% in [6]. The inhibition in assay [7] was 1.88%; in assay [8], 1.57%; in assay [9], 1.41%; in [10] it was 0.33%.
Take `CS(=O)(=O)Nc1ccc(-c2cc(-c3ccccc3)cc(C(N)=O)c2N)cc1`: the inhibition in assay [1] is 1.71%; in [2], 0.41%; in assay [3], 1.85%; in assay [4] it was -1.14%; in [5] it was 0.41%; in [6], -0.7%. The inhibition was 0.45% in assay [7], -1.55% in assay [8], 0.47% in assay [9] and -1.16% in [10].
On to `CCCNc1cccc(-n2ncc3c(N/N=C/c4ccncc4)ncnc32)c1`, for which the inhibition in assay [1] was found to be 13.7%; in [2], 4.97%; in assay [3] it was 28.1%; in assay [4], 1.36%; in [5] it was 4.72%; in assay [6] it was 1.62%. Moreover, the inhibition in assay [7] was 4.75%; in assay [8], -0.01%; in [9], 2.43%; in [10], 0.53%.
As for `CCN1CCC(C(=O)Nc2n[nH]c3nnc(-c4cccc(F)c4F)cc23)CC1`, the inhibition in assay [1] is -0.9%; in [2] it was 0.68%; in assay [3], -0.77%; in assay [4], 0.15%; in assay [5] it was 0.28%; in [6], 1.06%. For the same compound, the inhibition in assay [7] was 2.16%; in assay [8], -0.71%; in assay [9], 1.38%; in [10] it was 0.8%.
For the compound `Fc1cccc(COc2ccc(Nc3ncncc3C#Cc3ccccc3)cc2Cl)c1`, the inhibition in assay [1] came out at 1.47%; in [2], 3.76%; in assay [3], 7.12%; in assay [4], 3.37%; in [5] it was 6.51%; in [6], 1.92%. In addition, the inhibition in assay [7] came to 4.01%; in [8], 3.21%; in [9], 2.81%; in assay [10], 1.21%.
As to `c1ccc(-c2n[nH]cc2-c2ccnc(-c3ccc(OCCn4ccnc4)cc3)c2)nc1`, the inhibition stood at 5.6% in [1]; 5.64% in assay [2]; 7.73% in assay [3]; 0.66% in assay [4]; 4.31% in [5]; 0.64% in assay [6]. The inhibition in [7] came to 3.85%; in assay [8] it was 1.32%; in assay [9], 1.36%; in assay [10], 0.75%.
In the case of `Cc1cc(O)cc(C)c1/C=C/c1cncc(C(N)=O)c1`, the inhibition in assay [1] was 3.29%; in [2] it was 3.18%; in assay [3], 2.02%; in assay [4] it was 0.33%; in assay [5], -0.09%; in assay [6] it was 1.07%. The inhibition in assay [7] is -0.35%; in [8], 1.1%; in assay [9], 1.48%; in [10], 0.72%.
`CNC(=O)c1ncccc1Nc1nc(Nc2cc3c(cc2OC)CCCN3C(=O)CN(C)C)nc2[nH]ccc12`: the inhibition in assay [1] came out at 8.73%; in assay [2], 3.75%; in assay [3] it was 8.67%; in [4], 5.58%; in [5], 25.8%; in assay [6] it was 2.99%. Further, the inhibition was 14.5% in assay [7], 3.13% in assay [8], 7.32% in [9] and 3.92% in assay [10].
`CS(=O)(=O)CCNCc1ccoc1-c1ccc2ncnc(Nc3ccc(OCc4ccccc4)cc3)c2c1`: the inhibition is -0.69% in [1]; -1.1% in assay [2]; 0.07% in assay [3]; 0.19% in assay [4]; -0.1% in assay [5]; -0.27% in assay [6]. Besides, the inhibition in [7] is -0.04%; in assay [8], 1.27%; in assay [9], 1.14%; in assay [10], -0.31%.
Consider `CN1CCC(n2cnc(-c3ccc(F)cc3)c2-c2ccnc(NCCO)n2)CC1`, for which the inhibition in assay [1] stood at 4.39%; in assay [2], 3.23%; in assay [3], 8.52%; in [4], 1.81%; in assay [5], 6.04%; in [6] it was 0.9%. Moreover, the inhibition in [7] is 3.09%; in [8] it was 3.09%; in assay [9] it was 4.29%; in assay [10], 1.56%.
Consider `CC1(C)CC(n2cnc(-c3ccc(F)cc3)c2-c2ccnc(N)n2)CC(C)(C)N1`, for which the inhibition in [1] worked out at 1.6%; in assay [2] it was 1.54%; in assay [3], 1.8%; in assay [4] it was 1.07%; in [5], 1.93%; in assay [6], 1.45%. The inhibition in assay [7] worked out at 2.77%; in assay [8], 1.16%; in [9], 1.53%; in assay [10] it was 0.66%.
Take `CC(C)c1ccc(-c2cc(-c3c[nH]nc3-c3ccccn3)ccn2)cc1`: the inhibition in [1] is 1.96%; in assay [2], 0.45%; in [3], 1.63%; in assay [4] it was -0.37%; in [5], 1.19%; in [6], -0.1%. Besides, the inhibition is 0.24% in [7], 1.17% in assay [8], 1.83% in [9] and 0.05% in assay [10].
